Values joined by “and” are separate entries in the source; they are usually repeats but may differ in a detail not shown here. Equal entries are not always repeated. Structures can show the parent of a compound that is named as a salt. A number with no mark means an inactive call.
Test system: Plasmodium falciparum NF54/iGP1_RE9H ulg8 stage V gametocytes
Experiment: gametocyte viability (luciferase signal relative to DMSO control) (% of DMSO control); higher = less gametocytocidal activity, active = 50 or less
Details: exposure time: 72 h
Outline: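 Viability was calculated relative to the mean of DMSO vehicle wells on each plate. Day-12 stage V gametocytes of line NF54/iGP1_RE9Hulg8 (~2.5% gametocytemia, 3% hematocrit, 0.5% Albumax II medium) were exposed in 96-well plates to compounds at final 10 µM or 1 µM, one well each, for 72 h at 37 °C. Luminescence was then read on an IVIS Lumina II after D-luciferin addition.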

SMILES	gametocyte viability (concentration: 1 µM)	gametocyte viability (concentration: 10 µM)
CC(C)(C)c1cnc(CSc2cnc(NC(=O)C3CCNCC3)s2)o1	104	101
O=C(Nc1cccc(Cl)c1)Nc1ncc(CCNc2ncnc3ccsc23)s1	110	120
CNC(=O)c1ccccc1Sc1ccc2c(/C=C/c3ccccn3)n[nH]c2c1 [Axitinib]	103	98.8
COc1ccc(-c2ccc3c(N4CCOCC4)nc(N4C[C@@H](C)O[C@@H](C)C4)nc3n2)cc1CO	97.1	108
CNC(=O)c1ccc(C)c(-n2c(C)cc(OCc3ccc(F)cc3F)c(Br)c2=O)c1	100	108
CO[C@H]1C[C@@H]2CC[C@@H](C)[C@@](O)(O2)C(=O)C(=O)N2CCCC[C@H]2C(=O)O[C@H]([C@H](C)C[C@@H]2CC[C@@H](O)[C@H](OC)C2)CC(=O)[C@H](C)/C=C(\C)[C@@H](O)[C@@H](OC)C(=O)[C@H](C)C[C@H](C)/C=C/C=C/C=C/1C [Rapamycin]	97.3	97.3
CC1(C)CNc2cc(NC(=O)c3cccnc3NCc3ccncc3)ccc21 [Motesanib Diphosphate]	97	97.4
CNC(=O)CN1CCC(Oc2cc3c(Nc4cccc(Cl)c4F)ncnc3cc2OC)CC1	103	106
N#C/C(=C\c1ccc(O)c(O)c1)C(=O)NCc1ccccc1	98.4	95.8
OCCn1cc(-c2ccc3c(c2)CC/C3=N\O)c(-c2ccncc2)n1	88.7	99.6
O=C1Cc2c([nH]c3ccc(Br)cc23)-c2ccccc2N1 [Kenpaullone]	62.2	16.3 (active)
Cn1cc(C2=C(c3cn(CCCSC(=N)N)c4ccccc34)C(=O)NC2=O)c2ccccc21 [Ro 31-8220 mesylate]	123	78.9
CO[C@@H]1[C@H](N(C)C(=O)c2ccccc2)C[C@H]2O[C@]1(C)n1c3ccccc3c3c4c(c5c6ccccc6n2c5c31)C(=O)NC4	91.1	95.9
COc1cccc(-c2cc(=O)c3ccccc3o2)c1N	97.3 and 93.2	64.5 and 69.7
O=C1NC(=O)/C(=C\c2ccc3nccnc3c2)S1	94.4	101
CNC(=O)c1c(F)cccc1Nc1nc(Nc2cc3c(cc2OC)CCN3C(=O)CN(C)C)nc2[nH]ccc12	103	113
Cc1cc(=O)c2c(O)c3c(O)cc(O)c4c5c(O)cc(O)c6c(O)c7c(=O)cc(C)c8c1c2c(c34)c(c65)c78 [Hypericin]	103	100
COc1ccc(S(=O)(=O)N(C(C)=O)c2ccccc2/C=C/c2cc[n+]([O-])cc2)cc1	98	112
Cc1ccc(C(=O)Nc2cccc(C(F)(F)F)c2)cc1Nc1nc(-c2cccnc2)nc2c1cnn2C	100	98.7
Cc1ccc(F)c(NC(=O)Nc2ccc(-c3cccc4[nH]nc(N)c34)cc2)c1 [Linifanib (ABT-869)]	90.6	89.4
Cc1cc(C(=O)NOCCO)c(Nc2ccc(I)cc2F)n(C)c1=O	90.8	92.8
FC(F)(F)c1ccc(/C=C/c2nc(COc3ccc(CCCCn4ccnn4)cc3)co2)cc1 [Mubritinib (TAK 165)]	95.1	104
CNC(=O)c1cc(Oc2ccc(NC(=O)Nc3cc(C(C)(C)C)nn3-c3ccc4ncccc4c3)c(F)c2)ccn1 [DCC-2036 (Rebastinib)]	103	107
C#Cc1cccc(Nc2ncnc3cc(OCCOC)c(OCCOC)cc23)c1 [Erlotinib HCl]	86.2	82.4

SMILES	gametocyte viability (concentration: 1 µM)	gametocyte viability (concentration: 10 µM)
Clc1ccc(Nc2nnc(Cc3ccncc3)c3ccccc23)cc1 [Vatalanib dihydrochloride (PTK787)]	111	115
Cc1nc(NC(=O)N2CCC[C@H]2C(N)=O)sc1-c1csc(C(C)(C)C)n1	101	92.9
C[C@@H](Oc1cc(-n2cnc3ccc(CN4CCN(C)CC4)cc32)sc1C(N)=O)c1ccccc1C(F)(F)F	103	81.6
N#CCNC(=O)c1ccc(-c2ccnc(Nc3ccc(N4CCOCC4)cc3)n2)cc1	98.5	97.1
CC(C)n1cnc2c(NCc3ccccc3)nc(NCCO)nc21 [N9-isopropyl-olomoucine]	92.7	91
O=P(O)(O)C(O)c1ccc2ccccc2c1 (stereo unspecified) [Hydroxy-2-naphthalenylmethylphosphonic acid]	95.7	90.5
O=C(NC1CCNCC1)c1n[nH]cc1NC(=O)c1c(Cl)cccc1Cl	99.2	69.7
COc1cc2nccc(Oc3ccc(NC(=O)Nc4cc(C)on4)c(Cl)c3)c2cc1OC [Tivozanib (AV-951)]	94	99.8
OCCn1cc(-c2cnc3nnn(Cc4ccc5ncccc5c4)c3n2)cn1	93.3	98.6
NC1(Cc2ccc(Cl)cc2)CCN(c2ncnc3[nH]ccc23)CC1	114	78.9
CN(C)Cc1cccc(N=C(c2ccccc2)c2c(O)[nH]c3cc(C(=O)N(C)C)ccc23)c1	116	121
CN(C)CCCn1cc(C2=C(c3c[nH]c4ccccc34)C(=O)NC2=O)c2ccccc21	92.7	115
O=c1cc(-c2ccc(O)cc2)oc2cc(O)cc(O)c12 [Apigenin]	101	65.3
N#CC(C#N)=C(N)/C(C#N)=C/c1cc(O)c(O)c(O)c1	110	113
Cc1ccc(NC(=O)c2ccc(CN3CCN(C)CC3)cc2)cc1Nc1nccc(-c2cccnc2)n1 [Imatinib (Gleevec)]	104	110
NC(=O)Nc1cc(-c2cccc(F)c2)sc1C(=O)N[C@H]1CCCNC1	116	92.3
COC(=O)c1ccc2c(C(=Nc3ccc(N(C)C(=O)CN4CCN(C)CC4)cc3)c3ccccc3)c(O)[nH]c2c1 [BIBF1120 (Vargatef)]	96	108
C[S+]([O-])c1ccc(-c2nc(-c3ccc(F)cc3)c(-c3ccncc3)[nH]2)cc1 (stereo unspecified)	97.2 and 103	109 and 105
Cc1cnc(NC(=O)Nc2cc(Br)c(C)cc2OC[C@@H]2CNCCO2)cn1	102	113
NCCNS(=O)(=O)c1cccc2cnccc12	105	107
CCOc1cc2ncc(C#N)c(Nc3ccc(OCc4ccccn4)c(Cl)c3)c2cc1NC(=O)/C=C/CN(C)C [Neratinib (HKI-272)]	103	104
CC[C@H](CO)Nc1nc(NCc2ccccc2)c2ncn(C(C)C)c2n1 [Roscovitine]	107	105
Cc1cc(C(C)Nc2ccccc2)c2nc(N3CCOCC3)cc(=O)n2c1 (stereo unspecified)	90.1	89
O=C(Nc1c[nH]nc1-c1nc2ccc(CN3CCOCC3)cc2[nH]1)NC1CC1	131	113
